Shown is part of a subset that was picked to be rich in hits.
Cruzain Triton – qHTS Assay for Promiscuous and Specific Inhibitors of Cruzain (with detergent); 200,000 tested, 0.43% active; Potency, µM, hits mostly inhibitors; AID 1478, 2009; purified cruzain, Z-FR-AMC fluorescence, 0.01% Triton; Cruzipain (Trypanosoma cruzi), P25779; also: nearly all actives have a fitted effect of over 40% in size
Target sequence (P25779 123-467 limits assumed): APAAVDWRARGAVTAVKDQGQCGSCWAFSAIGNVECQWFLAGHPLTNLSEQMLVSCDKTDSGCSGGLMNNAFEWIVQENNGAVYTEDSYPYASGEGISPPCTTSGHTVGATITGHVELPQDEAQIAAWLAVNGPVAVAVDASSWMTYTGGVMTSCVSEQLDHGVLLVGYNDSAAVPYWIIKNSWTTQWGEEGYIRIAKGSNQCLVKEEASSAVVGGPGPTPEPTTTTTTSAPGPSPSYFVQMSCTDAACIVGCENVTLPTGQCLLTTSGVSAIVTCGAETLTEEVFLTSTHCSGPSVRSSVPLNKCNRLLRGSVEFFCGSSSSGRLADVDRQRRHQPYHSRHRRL
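Cruzain (1.5 nM) preincubated 15 min at RT with compound in 100 mM sodium acetate pH 5.5, 5 mM DTT, 0.01% Triton X-100. Reaction started with 2 uM Z-FR-AMC; AMC fluorescence (ex 360/em 450 nm) change over 60 s gave rate.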
NS1 function inh – qHTS Assay for Inhibitors of Influenza NS1 Protein Function | 270,000 tested, 0.4% active | Potency, µM (titrated, usually from 46.1 µM); calls by dose curve; also: actives are rising curves; nearly all actives have a fitted effect of over 50% in size
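OD600 was taken as the measure of yeast growth restored by compound in an NS1-expressing S. cerevisiae strain. Cells had been washed out of glucose medium and diluted 1:100 into galactose -URA medium, pH 6.0.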
Cruzain noTriton – qHTS Assay for Promiscuous and Specific Inhibitors of Cruzain (without detergent). Cruzipain (Trypanosoma cruzi), P25779. purified cruzain, Z-FR-AMC fluorescence, no detergent. Potency, µM, hits mostly inhibitors. 200,000 tested, 2.3% active; also: nearly all actives have a fitted effect of over 40% in size
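Detergent-free condition (0.00005% Triton X-100) in acetate buffer pH 5.5 with DTT. 1.5 nM enzyme and compound were pre-mixed 15 min, then 2 uM Z-FR-AMC substrate added; reaction progress from fluorescence change between first and third reads (60 s).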
Flu NS1 inh – Assay for Inhibitors of Influenza NS1 Protein Function: Hit Validation. activity change, negative = inhibition, % at 32.9 µM. influenza NS1 function cell assay, 15-point titration. shares compounds with NS1 function inh. 1,400 tested, under 10 active; calls by dose curve
Each line names hits and unclear results; the compound was inactive in the other large screens (follow-up assays come after a bar, where shown). Unless noted, calls follow the shape of the dose curve; as a rule, active = well fitted curve in the direction sought with a large enough effect; inconclusive = small, poorly fitted or top-dose-only effect, or another doubt; inactive = no such curve, though single readings can be large; an effect the other way counts as inactive or inconclusive.

CCCOc1ccc(-c2cnc(SCC(N)=O)nc2N)cc1	NS1 function inh 8.9µM | Flu NS1 inh inactive
O=[N+]([O-])c1ccc(C(c2sc3nc(-c4ccco4)nn3c2O)N2CCC3(CC2)OCCO3)cc1 (stereo not given)	none (no result: NS1 function inh)
C/C(N)=C(/C#N)C(=O)CSc1n[nH]c(-c2ccccc2Br)n1	NS1 function inh 4µM | Flu NS1 inh inactive
COCCNC(=O)CCn1c(=O)c2cc(OC)c(OC)cc2n(CC(=O)Nc2ccc(Cl)cc2F)c1=O	none (no result: NS1 function inh)
CC(=O)C1=C(O)C(=O)N(c2ccc(Br)cc2)C1c1cccc([N+](=O)[O-])c1 (stereo not given)	none (no result: Cruzain Triton, Cruzain noTriton)
CCn1c(SCC(=O)Nc2cccc(OC)c2)nc2ccccc2c1=O	none (no result: Cruzain Triton, Cruzain noTriton)
CC1=C(/C=C\C(=O)O)C(C)(C)CCC1	none
C[C@]12C[C@H](O)CC(CO)(CO)C1[C@H](O)C[C@@]13CC4[C@@H](CC12)[C@@]4(C)C3 (stereo not given in full)	none (no result: NS1 function inh)
Cc1ccc(CCNC(=O)c2ccc3c(=O)n(-c4ccc(C)cc4)c(=O)[nH]c3c2)cc1	none (no result: NS1 function inh)
CCOc1ccccc1NC(=O)Nc1nnc(N2CCCC(C)C2)s1 (stereo not given)	none (no result: NS1 function inh)
CCn1c(C)cc(/C=C2/NC(=O)N(c3ccccc3)C2=O)c1C	none (no result: Cruzain Triton, Cruzain noTriton)
Cc1ccc(C)c(N2CCN(S(=O)(=O)c3ccc(-c4cc(C(F)(F)F)on4)s3)CC2)c1	none (no result: NS1 function inh)
Cc1ccc(NC(=O)C(Nc2cccc(C)c2)c2ccccc2)cc1 (stereo not given)	NS1 function inh inconclusive | Flu NS1 inh inconclusive
Cc1cccc(CN2C(=O)N/C(=C/c3ccc(C)s3)C2=O)c1	none
CC1CCc2nc(NC(=O)CSc3nc4ccccc4o3)sc2C1 (stereo not given)	none
N#Cc1cccc(-c2nc3cnc(Oc4cccc(Cl)c4)nc3n(C3CC3)c2=O)c1	none (no result: NS1 function inh)
O=C(NCc1ccccc1)c1ccc(CN2CCOCC2)cc1	NS1 function inh inconclusive | Flu NS1 inh inactive
Cc1ccc(-n2cc(-c3ccc([N+](=O)[O-])cc3)[nH]c2=S)c(C)c1	NS1 function inh 6.3µM, Cruzain noTriton inconclusive | Flu NS1 inh inactive
COC(=O)CSc1nc2cc(OC)ccc2cc1C#N	none
COc1ccc(CNC(=O)c2ccc(CN3CCOCC3)cc2)cc1	none
O=C(CSc1nnc(-c2ccc(O)cc2)n1-c1ccccc1)CC(=O)Nc1ccccc1	NS1 function inh 10µM | Flu NS1 inh inactive
COc1ccc(OC)c(S(=O)(=O)NCc2ccc3c(c2)CCN3C(=O)c2cccc(C)c2)c1	none (no result: NS1 function inh)
CC(C)c1ccc(C2=NC(c3ccncc3)=Nc3ccc(F)cc3N2)cc1	none (no result: NS1 function inh)
COc1ccc(C2=NN(C(=O)COc3ncnc4ccccc34)C(c3ccco3)C2)cc1 (stereo not given)	none (no result: Cruzain Triton, Cruzain noTriton)
O=C(C1CCCC1)N1CCC(CC2CC(c3cccc(Br)c3)=NO2)(C(=O)NCC2CCCCC2)CC1 (stereo not given)	NS1 function inh 22µM (no result: Cruzain Triton, Cruzain noTriton) | Flu NS1 inh inactive
Cc1nnc(SCC(=O)Nc2nc3c(s2)CC(C)CC3)s1 (stereo not given)	NS1 function inh inconclusive, Cruzain noTriton inconclusive | Flu NS1 inh inactive
CC(Sc1nc(N)cc(=O)[nH]1)C(=O)Nc1cccc(Cl)c1 (stereo not given)	NS1 function inh 10µM | Flu NS1 inh inactive
Cc1ccc2nc(-c3cccc(S(=O)(=O)N4CCCC4)c3)cn2c1	NS1 function inh inconclusive (no result: Cruzain Triton, Cruzain noTriton) | Flu NS1 inh inactive
Cc1cc(C(=O)Nc2cccc(F)c2)c2c(C)nn(-c3cccc(Cl)c3C)c2n1	none (no result: NS1 function inh)
COc1ccc(C2CC(=O)c3cc(-c4nc(-c5cccc([N+](=O)[O-])c5)cs4)c(=O)n(-c4ccccc4)c3C2)cc1 (stereo not given)	none (no result: NS1 function inh)
COc1ccc(Oc2ncc3nc(CCc4ccccc4)c(=O)n(C)c3n2)cc1	none (no result: NS1 function inh)
OC[C@@H]1[C@@H](c2ccccc2)C(c2ccc(F)cc2)=NN1c1ccccc1	Cruzain noTriton inconclusive (no result: NS1 function inh)
CCCCOCCCNC(=S)Nc1ccc(S(=O)(=O)N2CCOCC2)cc1	none (no result: Cruzain Triton, Cruzain noTriton)
CC(C)C[C@H]1C(=O)N2CCCC2[C@]2(O)O[C@](NC(=O)[C@@H]3C=C4c5cccc6[nH]c(Br)c(c56)C[C@H]4N(C)C3)(C(C)C)C(=O)N12 (stereo not given in full)	NS1 function inh 5.6µM | Flu NS1 inh inconclusive
COc1cc(SC#N)ccc1N=Cc1c(C)[nH]n(-c2ccc(C)c(C)c2)c1=O	none
O=c1cc(O)nc(SCc2ccccc2)n1-c1ccccc1	NS1 function inh inconclusive
Cc1cc(C)n2c(SCC(=O)N3CCN(S(=O)(=O)c4ccc(Cl)cc4)CC3)nnc2n1	NS1 function inh 10µM | Flu NS1 inh inactive
Cc1cccc(C(=O)Nc2ccc(S(=O)(=O)N3CCC(c4nc5ccccc5s4)CC3)cc2)c1	none (no result: NS1 function inh)
CCCOc1ccc(-c2cccc(NS(=O)(=O)c3cc(OC)ccc3OC)c2)nn1	none (no result: NS1 function inh)
Cc1ccc(Nc2nc(N)c3ccccc3n2)cc1Cl	none (no result: Cruzain Triton, Cruzain noTriton)
Cc1c(Cc2ccccc2)c(=O)oc2c(O)c(O)ccc12	none (no result: Cruzain Triton, Cruzain noTriton)
Cc1nnc(NC2(C(F)(F)F)C(=O)Nc3c2c(=O)n(C)c(=O)n3C)s1 (stereo not given)	NS1 function inh inconclusive | Flu NS1 inh inactive
C[C@H](Br)C(=O)Nc1ccc(C(=O)O)c(O)c1	none
CC(=O)OCN(C#N)c1nc(N(C)C)nc(N(C)C)n1	none
CC1(C)N=C(N)NC(Nc2ccc(Br)cc2)=N1	Cruzain Triton 16µM, NS1 function inh 7.9µM, Cruzain noTriton 20µM | Flu NS1 inh inactive
Cn1c(SCC(=O)CC(=O)Nc2ccccc2)nnc1-c1ccc(O)cc1	NS1 function inh inconclusive
CCCn1c(SCC(=O)Nc2sc(C)c(C)c2C#N)nnc1C(C)C	NS1 function inh 8.9µM | Flu NS1 inh inactive
N#CC1=C(N)NC(SCC(=O)O)=C(C#N)C12CCCC2	NS1 function inh 2.2µM | Flu NS1 inh inactive
Cc1nc2c(-c3ccc(F)cc3)c(C)nn2c(C)c1CCC(=O)N1CCN(c2ccccc2)CC1	Cruzain noTriton inconclusive
CC(=O)c1ccc(NS(=O)(=O)c2ccc3[nH]c4c(c3c2)CCCCCC4)cc1	Cruzain noTriton inconclusive (no result: NS1 function inh)
Cc1nnc(NC(=O)c2c(-c3ccccc3)noc2C)s1	none
Nc1cc(=O)[nH]c(SCC(=O)Nc2ccc(Cl)c(Cl)c2)n1	NS1 function inh 2.5µM | Flu NS1 inh inactive
CCCCNC(=S)NCc1ccc2[nH]c(C)cc2c1	NS1 function inh 1.4µM | Flu NS1 inh inactive
Cn1cc(C(=O)N2CCN(C(=O)c3ccco3)CC2)c2c3ccccc3n(C)c2c1=O	NS1 function inh 4µM | Flu NS1 inh inactive
N#CC1=C(N)NC(SCC(=O)Nc2ccccc2)=C(C#N)C12CCCC2	none
O=C(CSc1nnc(-c2c[nH]c3ccccc23)o1)N1c2ccccc2CCc2ccccc21	NS1 function inh 4µM, Cruzain noTriton inconclusive | Flu NS1 inh inconclusive
COc1ncc2nc(C)c(=O)n(CCC#N)c2n1	none (no result: NS1 function inh)
CCOC(=O)c1cn(Cc2ccccc2)nn1	NS1 function inh 1.4µM | Flu NS1 inh inactive
COc1cc2c(cc1NC(=O)COC(=O)/C=C/c1ccc([N+](=O)[O-])cc1)oc1ccccc12	none (no result: Cruzain Triton, Cruzain noTriton)
C[C@H]1[C@H](C)CC[C@]2(C(=O)O)CC[C@]3(C)C(=CC[C@H]4[C@]3(C)C[C@@H](O)C3[C@](C)(CO)[C@H](O)[C@@H](O)C[C@]34C)[C@H]12 (stereo not given in full)	NS1 function inh inconclusive, Cruzain noTriton inconclusive

Compound activity from PubChem BioAssay.
